# Compound activity as filed in PubChem BioAssay.
# Compounds with a hit are over-represented: about 2.5% of the library has one in this group of screens.
# LEDGF integ inh: blocks HIV-1 LEDGF/p75-dependent DNA integration. TR-FRET IN-LEDGF/p75 DNA integration, Eu/Cy5. inhibition, % at 3.7 µM. actives 0.64% (n = 370,000);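 active means inhibition above the screen-wide mean plus 3 SD, cut at about 13% in these data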;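 further: signal is the Cy5 over europium emission ratio at 671 and 618 nm; 0% = plate median of compound wells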
# PRMT1 FP inh: blocks human protein arginine methyltransferase 1; inhibition, % at 2.79 µM; Q99873; actives 1.3% (n = 370,000); recombinant PRMT1, activity-based probe fluorescence polarization;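 active means inhibition above about 21% made by adding two undisclosed values, limit read from the data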
# UHRF1 binding: blocks human UHRF1 binding to methylated DNA | Q96T88 | actives 0.75% (n = 370,000) | AID 687016 | inhibition, % at 4.4 µM | UHRF1 binding to methylated oligo, TR-FRET; in the data active means inhibition above about 21%;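 further: UHRF1 SRA domain binding a hemimethylated CpG hairpin DNA probe; 0% = median of test compound wells and 100% = reference inhibitor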
# Target sequence (Q96T88 whole entry, looked up, the tested form may be a part): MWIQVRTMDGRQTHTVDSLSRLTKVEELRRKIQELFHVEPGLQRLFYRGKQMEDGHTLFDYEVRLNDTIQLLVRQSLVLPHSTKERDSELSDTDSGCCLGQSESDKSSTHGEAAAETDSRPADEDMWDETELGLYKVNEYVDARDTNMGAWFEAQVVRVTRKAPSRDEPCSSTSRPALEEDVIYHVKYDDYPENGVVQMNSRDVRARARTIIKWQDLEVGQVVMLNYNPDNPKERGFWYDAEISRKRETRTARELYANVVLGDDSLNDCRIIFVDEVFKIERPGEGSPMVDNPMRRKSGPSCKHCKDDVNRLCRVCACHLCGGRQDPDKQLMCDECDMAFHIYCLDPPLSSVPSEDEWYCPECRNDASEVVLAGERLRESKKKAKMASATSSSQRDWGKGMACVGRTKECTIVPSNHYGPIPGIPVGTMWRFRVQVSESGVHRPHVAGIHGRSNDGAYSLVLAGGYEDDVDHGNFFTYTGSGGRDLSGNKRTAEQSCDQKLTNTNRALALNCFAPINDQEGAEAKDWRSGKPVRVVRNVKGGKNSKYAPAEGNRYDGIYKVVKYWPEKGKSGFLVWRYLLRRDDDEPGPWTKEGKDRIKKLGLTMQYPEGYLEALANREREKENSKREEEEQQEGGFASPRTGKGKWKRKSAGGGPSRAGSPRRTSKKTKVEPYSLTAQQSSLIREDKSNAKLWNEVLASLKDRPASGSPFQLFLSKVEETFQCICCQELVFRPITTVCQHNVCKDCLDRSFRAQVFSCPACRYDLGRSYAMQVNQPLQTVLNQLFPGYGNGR
# MBD2 DNA inh: MBD2-methylated oligo binding inhibition | TR-FRET, MBD2 binding to methylated oligonucleotide | inhibition, % at 4.4 µM | Q9UBB5 | actives 0.31% (n = 370,000); in the data active means inhibition above about 13%
# PRMT1 inh conf: PRMT1 (human) inhibition, FP confirmation; shares compounds with PRMT1 FP inh; actives 42% (n = 3,300); AID 687036; recombinant His-PRMT1, activity-based probe fluorescence polarization; inhibition, % at 2.79 µM;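 active means mean inhibition across replicates above the hit cutoff derived for the earlier primary screen, cut at about 22% in these data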
# * = called active by the depositor; / = no result shown.
SMILES,LEDGF integ inh,PRMT1 FP inh,UHRF1 binding,MBD2 DNA inh,PRMT1 inh conf
Clc1nssc1=Nc1ccc(Br)cc1,0,72*,-5,-1,93*
Cc1ccc(S(=O)(=O)N2CCCCC2)cc1NC(=O)Cn1cc(C(F)(F)F)ccc1=O,3,-1,-1,0,/
Cc1cc(C)c2c(CN(Cc3ccccc3)Cc3ccccc3)cc(=O)oc2c1,-4,0,-2,2,/
Cc1c(Cl)cccc1NC(CC(=O)c1ccccc1)C(=O)OCC(=O)c1cccs1 (configuration not stated),0,63*,5,7,2
O=c1c2ccccc2sn1-c1nccs1,-9,97*,9,5,88*
O=C(Nc1cccc(C(=O)N2CCOCC2)c1)C1CCCCC1,6,-5,-2,-2,/
COc1ccc(C(=O)C(=NN)c2ccccc2)cc1,2,-3,2,-1,/
O=C(CCCNC(=O)c1ccc(Cl)cc1)Nc1ccc(Br)cc1,3,-2,-1,0,/
Cc1ccc(NC(=O)CN2C(=O)N/C(=C/c3ccc(C)s3)C2=O)cc1,-2,4,-2,-4,/
Cc1ccc(S(=O)(=O)NN=CC=CC=NNS(=O)(=O)c2ccc(C)cc2)cc1,-1,39*,-3,-1,44*
Oc1c(N=Nc2ccccc2)sc2ccccc12,-2,7,-10,-15,/
O=C(CSC1=NCCS1)Nc1ccc(S(=O)(=O)N2CCCCCC2)cc1,-3,38*,4,8,52*
Cc1nn(CCc2nc(-c3ccco3)cs2)c2[nH]c(=O)cc(C(F)(F)F)c12,3,34*,-2,1,7
Cc1cc(OCc2cc(C(=O)NCc3csc(C(C)C)n3)no2)cc(C)c1Cl,-3,1,-1,-6,/
COCc1[nH]c(=S)c(C#N)cc1C(=O)OC,10,35*,9,-4,11
CN(Cc1ccc(Cl)s1)C(=O)CN1C(=O)N(C)C2(CCCCC2)C1=O,4,-3,-2,-2,/
COc1ccc(-n2ccnc(SCC(=O)NCc3ccccc3Cl)c2=O)cc1,0,88*,1,1,14
COc1cc(/C=C2\S/C(=N/S(=O)(=O)c3ccc(C)cc3)NC2=O)c([N+](=O)[O-])cc1OC,2,27*,-3,-11,2
CN1OC[C@@H]2CN(C(=S)Nc3ccc(C#N)cc3)[C@H](c3ccc(N4CCCCC4)cc3)C[C@@H]21,-2,5,1,3,/
O=C(CCc1nc2ccccc2c(=O)[nH]1)Nc1ccc(N2CCCCC2)cc1,-2,-1,-4,-1,/
NNC(=O)CSc1c(-c2ccccc2)c2cc(Cl)ccc2[nH]c1=O,2,4,0,1,/
CN(C(=O)/C=C/c1ccccc1)C1CCCCC1,1,-2,-2,0,/
Cc1ccc(-n2c(CCC(=O)O)ccc2-c2cccs2)cc1C,0,32*,-2,1,4
O=C(NC(Cc1ccccc1)C(=O)O)/C(=C/c1ccccc1)NC(=O)c1ccccc1 (configuration not stated),1,5,9,10,/
Cc1ccc(/C=[N+](\[O-])c2ccccc2C)o1,0,30*,-1,0,-3
SMILES,LEDGF integ inh,PRMT1 FP inh,UHRF1 binding,MBD2 DNA inh,PRMT1 inh conf
CCC(C)(C)NC(=O)CN(C(=O)C(=O)Nc1ccc2c(c1)OCCO2)C1CC1,1,-5,2,-2,/
COC(=O)c1cnc(NC(=O)C2(C)CCCN(C(C)=O)C2)s1 (configuration not stated),2,-2,-2,4,/
CC(=O)Nc1ccc(NC(=O)C(C)OC(=O)/C(C#N)=C/c2ccc(N(C)C)cc2)cc1 (configuration not stated),0,30*,-1,4,39*
Cc1cc(S(=O)(=O)Nc2ccc(N3CCOCC3)cc2)ccc1Br,-1,29*,-1,-1,4
O=C1c2c(O)cccc2Cc2cccc(O)c21,2,3,-3,-6,/
N#C/C(=C/c1cccc([N+](=O)[O-])c1)C(=O)Nc1ccccc1O,-1,-2,-3,1,/
Cc1cc2nc3c(=O)n(C4CCCCC4)c(=O)[nH]c3nc2cc1N,10,94*,-14,1,118*
CC(C)N(Cc1ccccc1)C(=S)NC1CCCCC1,9,-3,2,-2,/
C[C@H]1C=C(C(=O)NCc2nc3ccccc3[nH]2)O[C@@H](OCCCCO)C1,-2,41*,4,8,3
COC(=O)N/N=C/c1sc(N2CCCCC2)nc1-c1cccs1,1,-3,-2,0,/
CC[n+]1c(/C=C2\C=C(C)CC(C)(C)C2)sc2ccccc21,2,44*,2,-3,16
CC(C)=C1C2CCC1C1C(=O)N(c3ccc4c(c3)OCO4)C(=O)C21 (configuration not stated),0,-3,-1,-4,/
COc1cc(Cl)ccc1NC(=S)N(CCCN1CCOCC1)Cc1cn(C)c2ccccc12,-1,34*,2,5,37*
O=C1CN(c2ccccc2F)C(=O)CN1c1ccccc1F,0,-1,0,0,/
S=c1nc(C23CC4CC(CC(C4)C2)C3)[nH][nH]1,5,34*,5,-2,9
CCN=C(NCC)SC1CC(=O)N(CCc2ccccc2)C1=O (configuration not stated),1,35*,3,-3,-1
COc1ccc(OC)c(NC(=O)C2CC(=O)N(c3ccc(Br)cc3)C2)c1 (configuration not stated),2,1,-2,0,/
Cc1cc(C)nc(SCCN2CCCCC2)n1,3,26*,2,-2,21
COc1ccc(C(=O)NCC23C=CC(O2)C2C(=O)N(Cc4ccccc4)C(=O)C23)cc1 (configuration not stated),-6,54*,-1,-3,7
CC(Oc1ccc2c(=O)c(-c3ccc(Cl)cc3)c(C(F)(F)F)oc2c1)C(=O)O (configuration not stated),6,-1,-1,-5,/
COc1cc2cc(CN(Cc3nnnn3Cc3ccco3)C3CCCCC3)c(=O)[nH]c2cc1OC,13,29*,4,6,10
CN(C)S(=O)(=O)c1cccc(-n2sc3ccccc3c2=O)c1,-2,102*,1,-2,95*
COc1ccc(C(=O)N2CCC(C(=O)O)CC2)c2ccccc12,-3,3,1,-7,/
Cn1c(=O)c(Nc2ccc(O)cc2)c2c3c(cccc31)C(=O)c1ccccc1-2,8,105*,-14,-1,32*
O=C1C(Cl)=C(N2CCOCC2)C(=O)N1c1ccccc1F,-1,40*,3,8,13
